The antibiotic and cytotoxicity screens of Wong et al. (2023)
In all, about 39,000 compounds went through this assay and about 1,500 (3.8%) were called active. Only a selection was taken, and actives are over-represented in it overall.

Each compound was assayed on HSkMC (human skeletal muscle cells) (assay: cytotoxicity call (relative viability < 0.9)). Settings: 10 µM.
For `C[C@H](CO)N1C[C@H](C)[C@H](CN(C)Cc2ccccc2)Oc2ncc(-c3cccc(C(F)(F)F)c3)cc2C1=O`, the cytotoxicity call was “inactive”.
In the case of `COC12C(COC(N)=O)C3=C(C(=O)C(C)=C(N)C3=O)N1CC1NC12` (centres undefined), the cytotoxicity call is reported as “inactive”.
With `Cc1noc(C)c1S(=O)(=O)Nc1ccc2c(c1)C(=O)N([C@H](C)CO)C[C@H](C)[C@H](CN(C)S(=O)(=O)c1cn(C)cn1)OCCCC[C@@H](C)O2` the cytotoxicity call was “inactive”.
`COCC#Cc1ccc2c(c1)O[C@H](CN(C)S(=O)(=O)c1ccc(F)cc1)[C@@H](C)CN([C@@H](C)CO)S2(=O)=O` was tested, and the cytotoxicity call was “inactive”.
With `CC=Cc1ccc2n(c1=O)C[C@H]1[C@H](CO)[C@@H](C(=O)NCCc3cn(C)cn3)[C@@H]2N1C(=O)C1CC1` the cytotoxicity call was “inactive”.
With `C[C@@H]1CN([C@@H](C)CO)C(=O)c2cc(NC(=O)Nc3ccccc3)ccc2O[C@@H](C)CCCCO[C@@H]1CN(C)Cc1ccc(C(F)(F)F)cc1` the cytotoxicity call was “inactive”.
In the case of `CC(C)(C)c1cc(NC(=O)Nc2ccc(Oc3ccnc4nc(O)cnc34)cc2F)n(-c2ccccc2)n1`, the cytotoxicity call is reported as “active”.
`C[C@H](CO)N1C[C@H](C)[C@H](CN(C)Cc2ccc(-c3ccccc3)cc2)Oc2ccc(NS(=O)(=O)c3ccccc3)cc2CC1=O` was tested, and the cytotoxicity call was “inactive”.
With `O=[N+]([O-])c1ccc(NCCNCCO)cc1` the cytotoxicity call was “inactive”.
With `Cc1ccc(S(=O)(=O)Nc2ccc3c(c2)C(=O)N([C@@H](C)CO)C[C@@H](C)[C@@H](CN(C)Cc2ccc(C(F)(F)F)cc2)O3)cc1` the cytotoxicity call was “inactive”.
With `CCc1ccc(NC(=O)C2CCN(S(=O)(=O)c3c(C)[nH]c(=O)[nH]c3=O)CC2)cc1` the cytotoxicity call was “inactive”.
With `COc1cccc(C#Cc2ccc([C@@H]3[C@H](CO)N4C(=O)CN(S(=O)(=O)c5ccccc5C)C[C@@H]34)cc2)c1` the cytotoxicity call was “inactive”.
`C[C@H](CO)N1C[C@H](C)[C@H](CN(C)CC2CC2)OCCCC[C@H](C)Oc2ccc(NC(=O)Nc3cccc4ccccc34)cc2C1=O` was tested, and the cytotoxicity call was “inactive”.
In the case of `COc1ccc(CN(C)C[C@@H]2OCCCC[C@H](C)Oc3ccc(NC(=O)Nc4ccc(C(F)(F)F)cc4)cc3C(=O)N([C@@H](C)CO)C[C@@H]2C)cc1`, the cytotoxicity call is reported as “active”.
`C[C@H]1CN([C@@H](C)CO)S(=O)(=O)c2ccc(C3=CCCC3)cc2O[C@@H]1CN(C)C(=O)c1cnccn1` was tested, and the cytotoxicity call was “inactive”.
`C=CCN1C(=O)[C@@]2(O[C@@H](CCO)[C@H]([Si](C)(C)F)[C@H]2C)c2cc(N3C(=O)c4cccc5cccc3c45)ccc21` was tested, and the cytotoxicity call was “inactive”.
For `CCNC(=O)C[C@@H]1C=C[C@H](NC(=O)C2CCOCC2)[C@@H](CO)O1`, the cytotoxicity call was “inactive”.
`C[C@H]1CN([C@@H](C)CO)C(=O)c2cccc(NC(=O)Nc3ccccc3)c2O[C@@H]1CN(C)Cc1ccc(C(F)(F)F)cc1` was tested, and the cytotoxicity call was “active”.
In the case of `C=CCC[C@@H](Cc1ccc(F)cc1)C(=O)OC[C@@H](Cc1c[nH]c2ccccc12)NC(=O)[C@@H](CC=C)CC(=O)N[C@@H](CO)Cc1ccccc1`, the cytotoxicity call is reported as “inactive”.
For `COCC#Cc1ccc([C@H]2[C@H](CO)N3C(=O)CN(C(=O)CN4CCOCC4)C[C@@H]23)cc1`, the cytotoxicity call was “inactive”.
`COc1ccc(S(=O)(=O)Nc2ccc3c(c2)C(=O)N([C@H](C)CO)C[C@H](C)[C@H](CN(C)C(=O)Nc2c(C)noc2C)OCCCC[C@H](C)O3)cc1` was tested, and the cytotoxicity call was “inactive”.
`C[C@@H]1CCCCO[C@@H](CN(C)CC2CCCCC2)[C@@H](C)CN([C@H](C)CO)C(=O)c2cc(NC(=O)Nc3ccc(C(F)(F)F)cc3)ccc2O1` was tested, and the cytotoxicity call was “active”.
In the case of `CO[C@H]1CN(C)C(=O)c2cc(NC(=O)Nc3cccc(Cl)c3)ccc2OC[C@H](C)N(C(=O)Nc2c(C)noc2C)C[C@H]1C`, the cytotoxicity call is reported as “inactive”.
`C[C@H]1CCCCO[C@@H](CN(C)Cc2ccc3c(c2)OCO3)[C@@H](C)CN([C@@H](C)CO)C(=O)c2cc(NC(=O)Nc3ccc(C(F)(F)F)cc3)ccc2O1` was tested, and the cytotoxicity call was “active”.
`Cc1noc(C)c1S(=O)(=O)N(C)C[C@H]1Oc2c(NC(=O)NC3CCCCC3)cccc2C(=O)N([C@H](C)CO)C[C@@H]1C` was tested, and the cytotoxicity call was “inactive”.
`C[C@@H]1CN([C@@H](C)CO)C(=O)c2cc(NS(=O)(=O)c3ccc(F)cc3)ccc2O[C@@H](C)CCCCO[C@@H]1CN(C)S(=O)(=O)c1cn(C)cn1` was tested, and the cytotoxicity call was “inactive”.
`Cc1noc(C)c1S(=O)(=O)Nc1ccc2c(c1)C(=O)N([C@@H](C)CO)C[C@@H](C)[C@H](CN(C)C(=O)Nc1ccc(C(F)(F)F)cc1)OCCCC[C@H](C)O2` was tested, and the cytotoxicity call was “inactive”.
For `C[C@@H]1CN([C@@H](C)CO)C(=O)c2cccc(NC(=O)c3nc4ccccc4s3)c2O[C@@H]1CN(C)S(C)(=O)=O`, the cytotoxicity call was “inactive”.
`COc1ccc(S(=O)(=O)N(C)C[C@@H]2Oc3ccc(NS(=O)(=O)c4c(C)noc4C)cc3C(=O)N([C@H](C)CO)C[C@@H]2C)cc1` was tested, and the cytotoxicity call was “inactive”.
In the case of `CC(C)(N)C(=O)N[C@H](COCc1ccccc1)C(=O)N1CCC2(CC1)CN(S(C)(=O)=O)c1ccccc12`, the cytotoxicity call is reported as “active”.
For `C[C@@H]1CN([C@H](C)CO)C(=O)c2cc(NS(=O)(=O)c3ccccc3)ccc2O[C@H]1CN(C)Cc1ccc(-c2ccccc2)cc1`, the cytotoxicity call was “inactive”.
`C[C@@H]1CCCCO[C@@H](CN(C)C(=O)c2ccccc2)[C@@H](C)CN([C@@H](C)CO)C(=O)c2cc(NC(=O)Cc3ccccc3)ccc2O1` was tested, and the cytotoxicity call was “inactive”.
`C[C@@H]1CN([C@H](C)CO)C(=O)c2cc(NC(=O)Nc3ccccc3)ccc2O[C@@H](C)CCCCO[C@@H]1CN(C)Cc1ccc(C(F)(F)F)cc1` was tested, and the cytotoxicity call was “inactive”.
With `CN(C)Cc1cn(CC[C@@H]2CC[C@H](N)[C@H](CO)O2)nn1` the cytotoxicity call was “inactive”.
`COc1ccc(NC(=O)Nc2ccc3c(c2)C(=O)N([C@@H](C)CO)C[C@@H](C)[C@@H](CN(C)C(=O)Nc2cccc4ccccc24)O3)cc1` was tested, and the cytotoxicity call was “active”.
With `Cc1ccc(OCCn2c(CC(C)(C)C)nc3ccccc32)cc1` the cytotoxicity call was “inactive”.
In the case of `C[C@@H]1CCCCO[C@H](CN(C)C(=O)Nc2ccc3c(c2)OCO3)[C@H](C)CN([C@@H](C)CO)C(=O)c2cc(NC(=O)Nc3ccc(F)cc3)ccc2O1`, the cytotoxicity call is reported as “inactive”.
For `C[C@@H]1CN([C@H](C)CO)C(=O)c2cccc(NC(=O)Nc3cccc4ccccc34)c2O[C@@H]1CN(C)S(=O)(=O)c1ccc(Cl)cc1`, the cytotoxicity call was “active”.
For `C[C@@H]1CN([C@H](C)CO)S(=O)(=O)c2ccc(C#CCN(C)C)cc2O[C@@H]1CN(C)Cc1ccccc1F`, the cytotoxicity call was “inactive”.
